Tests used:
Details in all cases: concentration: 1 μM, replicates: in singlicate; n = 1
GRK2 = tested on: T1, GRK2
T1 construct: gene ADRBK1

GRK3 = tested on: T2, GRK3
T2 construct: gene ADRBK2

GRK4 = tested on: GRK4
GRK7 = tested on: GRK7
GSK3A = tested on: GSK3A
GSK3B = tested on: GSK3B
HASPIN = tested on: T3, HASPIN
T3 construct: gene GSG2

HCK = tested on: HCK
HIPK1 = tested on: HIPK1
HIPK2 = tested on: HIPK2
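Further: KINOMEscan kinase panel screen.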

| SMILES | %Inh (GRK2) | %Inh (GRK3) | %Inh (GRK4) | %Inh (GRK7) | %Inh (GSK3A) | %Inh (GSK3B) | %Inh (HASPIN) | %Inh (HCK) | %Inh (HIPK1) | %Inh (HIPK2) |
| --- | --- | --- | --- | --- | --- | --- | --- | --- | --- | --- |
| CCc1nc(-c2cccc(C)c2)c(-c2ccncc2)s1 | 0% | 0% | 0% | 0% | 27% | 0% | 0% | 21% | 30% | 0% |
| O=C(Nc1n[nH]c2cc(-c3ccccc3F)ccc12)C1CC1 [SB-733371] | 0% | 0% | 26% | 0% | 24% | 19% | 22% | 0% | 2% | 0% |
| COc1ccc(-c2cc3c(C)nc(N)nc3n([C@H]3CC[C@H](O)CC3)c2=O)cn1 | 0% | 14% | 0% | 1% | 0% | 0% | 0% | 0% | 0% | 0% |
| COc1ccc(Nc2nccc(N3CCC(NS(=O)(=O)c4ccc(NC(C)=O)cc4)C3)n2)cc1 (stereo not shown) [GSK1379729] | 3% | 0% | 49% | 0% | 0% | 7% | 19% | 7% | 0% | 20% |
